Compounds with a hit are over-represented: about 6.2% of the library has one in this group of screens.
Mot1-301 SUMO: blocks SUMOylation pathway, rescuing yeast Mot1-301 growth | growth rescue, % at 18.8 µM | S. cerevisiae Mot1-301 growth rescue, ATP luminescence, 38.5C; percent above DMSO median, 100 means doubled | 320,000 tested, 1% active;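 active = every valid replicate shows activation above 250% relative to neutral control wells; inactive = the rest, any valid replicate at or below 250%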;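 also: OY570 slx delta 5 strain wells were the positive control but not used for scaling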
AI-2 QS mod: modulators of Vibrio harveyi AI-2 quorum sensing system | Vibrio harveyi JMH597 AI-2 luminescence/OD600 ratio, 9 h; active compounds read low; strain lacks LuxN and CqsS sensors; 0 = neutral-control median | AID 2094 | 300,000 tested, 0.4% active | activity change, % at 7.5 µM; in the data active = activity change below about -75%, passing the limit was not always enough;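 also: luminescence divided by OD600 gain over 9 h not by final OD600 alone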
NR3A LBD binder: modulates the human NR3A ligand-binding domain; NR3A LBD differential scanning fluorimetry, Tm shift; 0% = protein alone, 100% = glycine-bound protein; Tm shift relative to glycine control, % at 25 µM; 340,000 tested, 2.5% active;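 active = melting temperature shift of at least 10% of the positive control shift, at one fixed dose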
NTR1 agonist: activates human neurotensin receptor 1. NTR1-U2OS beta-arrestin-GFP spot imaging, agonist mode. 330,000 tested, 0.17% active. AID 493036. activation, % at 20 µM;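 active = activation at or above 40% of the spot to cytoplasm intensity ratio, with at least 20 cells analyzed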;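 also: 0% = DMSO without peptide and 100% = 100 nM NTR1 peptide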
AHR act: activates the human aryl hydrocarbon receptor | P35869 | AHR-responsive luciferase reporter cells, luminescence | activation, % at 5 µM | 320,000 tested, 2.5% active; in the data active = activation above about 47%;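 also: 0% = vehicle wells and 100% = reference agonist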
Cardio protect: protects H9c2 cardiomyocytes from peroxide injury; H2O2 injury protection, ATPLite, 2 h; protection from H2O2 cell death, % at 20 µM; 360,000 tested, 0.63% active;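 active = compounds giving at least 50% protection of heart cells from peroxide-induced death in the single-dose screen, raw or plate-pattern-corrected value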;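 also: 0% = DMSO wells with peroxide and 100% = DMSO wells without peroxide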
AHR act confirm: human AHR activation, confirmation | shares compounds with AHR act | human cells, AHR-responsive luciferase reporter, luminescence | activation, % at 9 µM | 2,300 tested, 87% active; in the data active = activation above about 49%;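 also: HepG2 hepatoma cells carrying a DRE-driven firefly luciferase reporter; 0% = vehicle wells and 100% = reference agonist wells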
PXR counter: PXR activation, counter-screen for AHR activators. shares compounds with AHR act. cell-based PXR reporter, luciferase luminescence. activation, % at 11.6 µM. 2,300 tested, 88% active; in the data active = activation above about 11%;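 also: human hepatoma DPX-2 cells expressing full-length human PXR; 0% = DMSO and 100% = reference agonist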
Target sequence (O75469 whole entry, looked up): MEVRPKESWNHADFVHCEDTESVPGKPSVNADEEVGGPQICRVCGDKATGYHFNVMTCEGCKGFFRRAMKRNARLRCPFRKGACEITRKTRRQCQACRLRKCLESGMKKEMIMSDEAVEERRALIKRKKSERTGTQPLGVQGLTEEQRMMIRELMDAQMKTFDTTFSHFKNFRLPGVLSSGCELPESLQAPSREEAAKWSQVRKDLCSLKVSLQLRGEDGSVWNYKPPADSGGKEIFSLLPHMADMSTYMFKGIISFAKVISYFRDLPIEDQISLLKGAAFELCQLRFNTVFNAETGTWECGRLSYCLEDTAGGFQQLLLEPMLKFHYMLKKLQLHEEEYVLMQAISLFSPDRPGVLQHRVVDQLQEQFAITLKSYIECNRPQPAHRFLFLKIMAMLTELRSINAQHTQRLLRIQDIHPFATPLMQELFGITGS
An asterisk follows results filed as active; x = no result given.

SMILES | Mot1-301 SUMO | AI-2 QS mod | NR3A LBD binder | NTR1 agonist | AHR act | Cardio protect | AHR act confirm | PXR counter
Cc1nc(N2CCN(c3ccccc3)CC2)nc2c1C(=O)CC(C)C2 (stereo not given) | -15 | 12 | -3 | 2 | 92* | 8 | 62* | 13*
COc1cc2[nH]c(-c3cccc(F)c3)cc(=O)c2cc1OC | -6 | 6 | 0 | -7 | 91* | 4 | 54* | x
Cc1cc(Br)ccc1NC(=O)CN(C)C(=O)c1cc([N+](=O)[O-])ccc1N1CCOCC1 | -7 | 20 | 0 | -2 | 92* | 0 | 84* | 53*
CCOC(=O)n1c2ccccc2c(=O)n1CCO | x | x | x | x | x | -2 | x | x
COC(=O)c1[nH]c2ccccc2c1NC(=O)Oc1ccccc1 | 72 | 28 | 17* | 1 | 95* | -1 | 48* | 19*
COCCCNC(=O)c1sc2ncnc(N3CCc4ccccc4C3)c2c1C | 25 | 19 | -1 | 1 | 100* | 6 | 82* | 20*
CC(C(=O)Nc1cccc(S(=O)(=O)N2CCOCC2)c1)N1CCN(C)CC1 (stereo not given) | 1 | 8 | -3 | 0 | 0 | 0 | x | x
COCCNC(=O)Cc1c(C)c2c(cc(C)c3c(C(C)(C)C)coc32)oc1=O | -2 | 1 | -1 | 4 | 8 | 6 | x | x
O=C1c2cccc3cccc(c23)C(=O)N1CCN1CCN(C(=S)Nc2ccc(Cl)cc2)CC1 | 15 | 32 | 9 | 1 | 97* | -1 | 110* | 65*
CC1(C(=O)NS(=O)(=O)c2cccs2)CCN1C(=O)CC1CCCCC1 (stereo not given) | x | x | x | x | x | 8 | x | x
COC(=O)c1[nH]c2cc(OC)c(OC)cc2c1NC(=O)Oc1ccccc1 | -15 | 12 | -3 | 0 | 0 | 46 | x | x
CCOc1ccccc1-n1c(C)nc2cc(C(=O)O)ccc21 | 26 | 15 | -1 | 2 | 0 | 2 | x | x
CC1S/C(=C(\C#N)C(N)=O)N(c2ccc(F)cc2)C1=O (stereo not given) | -6 | 25 | -1 | 0 | 97* | 2 | 122* | 15*
COc1ccc(NC(=O)CCNC(=O)Cn2cnc3ccccc3c2=O)cc1OC | 187 | 29 | 1 | 0 | 2 | 3 | x | x
COc1ccc(OCc2cc(C(=O)NC(C)Cn3cncn3)no2)c(Cl)c1 (stereo not given) | -4 | 36 | -1 | -1 | 14 | -5 | x | x
CN(C)c1cccc(N(C)C)c1CNC(=O)NC(=O)c1c(F)cccc1F | -10 | 19 | -1 | 15 | 3 | -6 | x | x
O=C1c2ccccc2C(=O)N1c1ccc(Cl)cc1 | -13 | 7 | x | -1 | 88* | x | 62* | 13*
CCc1nc(NCC2CC2)c2nnn(Cc3ccccc3)c2n1 | x | x | x | x | x | -15 | x | x
CN1C(=O)/C(=C/c2ccccc2OCc2ccccc2)NC1=S | 5 | 13 | -8 | 3 | 90* | 4 | 64* | 30*
CCCc1nc2ccccc2c(C(=O)OC(C)C(=O)NCc2ccc3c(c2)OCO3)c1CC (stereo not given) | -8 | 8 | -7 | 10 | 5 | 2 | x | x
O=C(COC(=O)c1ccc(F)c([N+](=O)[O-])c1)NC(=O)NCc1ccccc1 | 2 | x | -3 | 18 | -2 | -18 | x | x
CC1(C)NC(=O)N(CC(=O)N2CCCC(C(F)(F)F)C2)C1=O (stereo not given) | -14 | 14 | 3 | 0 | 2 | 0 | x | x
COc1cc(/C=C(\C#N)c2nc3ccccc3[nH]2)ccc1OC(=O)c1ccco1 | -5 | 4 | 9 | 2 | 100* | 11 | 29 | 14*
Cc1ccc(S(=O)(=O)N(C)C)cc1NC(=O)COC(=O)c1n[nH]c(=O)c2ccccc12 | -11 | 6 | 0 | -1 | -1 | 11 | x | x
Cc1[nH][nH]c(=O)c1N=Nc1ccc(Br)c(Cl)c1 | -2 | 16 | -8 | 0 | 85* | -14 | 128* | 11*
SMILES | Mot1-301 SUMO | AI-2 QS mod | NR3A LBD binder | NTR1 agonist | AHR act | Cardio protect | AHR act confirm | PXR counter
CC(C)(C)c1ccc(CC(=O)N2CCC2(C)C(=O)NS(=O)(=O)c2ccccc2Cl)cc1 (stereo not given) | x | x | x | x | x | 0 | x | x
Cc1ccc([N+](=O)[O-])cc1NC(=O)c1ccc2c(c1)OCO2 | x | 19 | -2 | -1 | 115* | 0 | 100* | 25*
COc1ccc(Nc2nc3cc(C)ccc3cc2C#N)cc1 | -9 | 12 | 0 | -1 | 108* | 2 | 94* | 15*
Nc1c(Cl)cc(-c2csc(NCCc3nc4cc(Cl)c(Cl)cc4n3CCCO)n2)cc1Cl | 192 | 16 | -1 | -2 | 131* | 0 | 113* | 82*
COc1ccc(C(C)(O)c2nc(-c3ccccc3OC)cs2)cc1 (stereo not given) | x | x | x | x | x | -10 | x | x
CCCc1cc(=O)oc2cc(C)cc(OCC(=O)Nc3cccnc3)c12 | -5 | 6 | -3 | 1 | 116* | 19 | 82* | 26*
Cc1ccc(S(=O)(=O)Nc2ccc3nc(C)sc3c2)cc1 | -30 | 46 | 1 | 0 | 0 | -23 | x | x
Cc1onc(-c2ccccc2)c1C(=O)NNC(=O)c1ccccc1 | x | x | 2 | -1 | 12 | 1 | x | x
CCNC(=O)/C(C#N)=C/c1c(N2CCN(c3ccccc3)CC2)nc2c(C)cccn2c1=O | -20 | 16 | 0 | 7 | 80* | 18 | 69* | 19*
Cc1cc(C)nc(NC(=O)c2ccc(COc3ccccc3Cl)cc2)c1 | 8 | 14 | 4 | 1 | -9 | -1 | x | x
COc1cc(NC(=O)C/C(C)=N/NC(=O)Cc2ccccc2)c(OC)cc1Cl | -7 | 20 | -4 | 0 | 147* | 2 | 5 | 16*
CCN(C(=O)CN1C(=O)COc2ccc(S(=O)(=O)N3CCCCCC3)cc21)c1cccc(C)c1 | -7 | 31 | -6 | 1 | 3 | 5 | x | x
Cc1ccc(NS(=O)(=O)Cc2ccccc2)cc1Cl | -12 | 9 | -5 | 1 | -1 | -1 | x | x
CC(C)CSC1=NSC2=NC(=O)/C(=C\c3coc4ccccc4c3=O)C(=N)N12 | -20 | 53 | 7 | -1 | 81* | -11 | 17 | 18*
O=C(c1cn(-c2ccc(Cl)c(Cl)c2)nn1)C1CC1 | 3 | 13 | 1 | 1 | 84* | 5 | 125* | 29*
O=C(COC(=O)CCNS(=O)(=O)c1cccs1)Nc1ccccc1 | -14 | x | -1 | -1 | 1 | 9 | x | x
COc1ccccc1-n1cc(-c2ccccc2)[nH]c1=S | 49 | 25 | 0 | 1 | 102* | -6 | 106* | 49*
COc1ccc(NS(=O)(=O)c2ccc3oc(SC)nc3c2)cc1 | -12 | -1 | 2 | 1 | 1 | -11 | x | x
Clc1ccccc1N/N=C/c1ccc2c(c1)OCO2 | 165 | 17 | -23 | 2 | 80* | -6 | 66* | 35*

Compound activity (PubChem)
